RecA splice inh: Mtb RecA intein splicing inhibitors, primary screen, biochemical, fluorescence, HTS | AID 2221, 2009 | 0.75% of 290,000 active | Protein RecA (Mycobacterium tuberculosis (strain ATCC 25618 / H37Rv)), P9WHJ3 | cell-free RecA intein splicing | inhibition, % (test concentration not listed); in the data active = inhibition above about 30%;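 note: 0% = vehicle wells and 100% = reference inhibitor control wells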
Target sequence (P9WHJ3 whole entry, looked up, canonical isoform): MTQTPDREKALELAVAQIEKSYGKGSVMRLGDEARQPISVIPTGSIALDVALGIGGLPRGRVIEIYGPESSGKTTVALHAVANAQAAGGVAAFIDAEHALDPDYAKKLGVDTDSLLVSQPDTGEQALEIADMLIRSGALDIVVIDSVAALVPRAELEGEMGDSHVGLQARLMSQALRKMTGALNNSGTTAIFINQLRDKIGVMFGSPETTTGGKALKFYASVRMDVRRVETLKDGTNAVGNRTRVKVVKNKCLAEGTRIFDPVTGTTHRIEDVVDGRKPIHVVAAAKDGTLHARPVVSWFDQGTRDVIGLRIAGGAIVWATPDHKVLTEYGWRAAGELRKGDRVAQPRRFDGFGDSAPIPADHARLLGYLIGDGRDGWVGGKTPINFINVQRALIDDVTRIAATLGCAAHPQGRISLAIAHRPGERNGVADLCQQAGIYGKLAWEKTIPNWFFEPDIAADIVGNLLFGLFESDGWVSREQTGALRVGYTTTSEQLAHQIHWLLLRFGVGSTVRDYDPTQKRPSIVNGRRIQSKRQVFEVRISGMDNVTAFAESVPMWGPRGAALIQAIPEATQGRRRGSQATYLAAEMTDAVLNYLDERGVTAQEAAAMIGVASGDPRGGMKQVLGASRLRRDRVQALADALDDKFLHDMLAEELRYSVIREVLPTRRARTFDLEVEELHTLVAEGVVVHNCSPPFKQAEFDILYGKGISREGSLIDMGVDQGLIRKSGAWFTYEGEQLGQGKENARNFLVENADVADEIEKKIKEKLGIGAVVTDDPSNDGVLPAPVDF
GDH-TPI counter: GDH-TPI coupling enzyme inhibitors, primary screen, artefact control for M. tuberculosis FBA inhibitor project, biochemical, absorbance, full deck. GDH-TPI coupled enzyme counterscreen, NADH absorbance. inhibition, % at 4.8 µM. 1.2% of 360,000 active; in the data active = inhibition above about 30%;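 note: 0% = DMSO wells and 100% = wells lacking the enzyme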
Mtb UGM inh: M. tuberculosis UGM enzyme inhibitors, primary screen, biochemical, fluorescence polarization, single point. purified UGM, fluorescence polarization probe displacement. inhibition, % at 10 µM. AID 504406, 2011. 0.06% of 320,000 active. UDP-galactopyranose mutase (Mycobacterium tuberculosis (strain ATCC 25618 / H37Rv)), …; in the data active = inhibition above about 10%, passing the limit was not always enough
FBA Mtb inh: Mtb FBA enzyme inhibitors, primary screen, biochemical, fluorescence, strain H37Rv; 2.3% of 360,000 active; inhibition, % at 1 µM; Fructose-bisphosphate aldolase (Mycobacterium tuberculosis (strain ATCC 25618 / H37Rv)), …; AID 588726, 2011; purified M. tuberculosis FBA, fluorescence read-out; in the data active = inhibition above about 27%;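 note: 0% = vehicle and 100% = reference inhibitor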
Rv3671c protease: Rv3671c serine protease inhibitors, primary screen, biochemical, fluorescence polarization, M. tuberculosis H37Rv; P9WHR9; inhibition, % at 5.96 µM; 0.048% of 320,000 active; in the data active = inhibition above about 38%;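 note: extracellular domain of Rv3671c used as enzyme; 0% = enzyme with DMSO and 100% = no enzyme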
Mtb betalactam: beta-lactam sensitization of Mtb H37Rv, H37Rv. M. tuberculosis H37Rv growth with meropenem, percent inhibition. 0.27% of 330,000 active. AID 434955, 2010. inhibition, % at 25 µM; call rule not given here;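 note: growth measured after seven days incubation then overnight dye step; 0% = bacteria only wells and 100% = bacteria with antibiotic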
Active calls of the source: *; i = inactive; nt = not tested or not shown; + = active, no number. Rows were chosen to be rich in hits. Some 4% of all compounds tested hit in one or more screens of this group.

SMILES | RecA splice inh | GDH-TPI counter | Mtb UGM inh | FBA Mtb inh | Rv3671c protease | Mtb betalactam
COc1ccc(C2CC(c3ccccc3F)=NN2c2ccc(S(N)(=O)=O)cc2)cc1 (stereo unspecified) | nt | -9 | nt | 156* | nt | nt
CNc1ccc(-c2cccc(CO)c2)cn1 | nt | 7 | nt | 171* | nt | nt
O=C(NCc1ccccc1CN1CCCC1)c1ccc(Cl)c(S(=O)(=O)N2CCCC2)c1 | nt | 8 | nt | 7 | nt | nt
O=C(C1=NN(c2ccccc2)C2C(=O)N(c3ccc(Cl)cc3)C(=O)C12)c1ccccc1 (stereo unspecified) | nt | 12 | 15* | -5 | -15 | 4
COc1ccc(-c2cc(-c3ccc(OC)cc3)nc(-c3ccc4c(c3)NC(=O)CO4)c2)cc1 | 0 | 32* | 1 | 1 | -2 | 97
O=c1c2ccccc2nc(/C=C/c2cccnc2)n1CCc1ccccc1 | 43* | 37* | 0 | 0 | -1 | 0
NC(=S)N/N=C/c1c(O)ccc2ccccc12 | -4 | 32* | 0 | -3 | 34 | 22
COc1ccc(NC(=S)NC(NC(=O)CCl)C(Cl)(Cl)Cl)c([N+](=O)[O-])c1 (stereo unspecified) | 55* | -3 | -1 | -4 | -9 | 6
CC1(C)OC(=O)C2=C(C[C@@H](CCC(F)(F)F)O[C@H]2c2ccc(F)cc2)O1 | nt | nt | nt | -5 | nt | nt
Cc1ccc(S(=O)(=O)N(C)C)cc1NC(=S)NC12CC3CC(CC(C3)C1)C2 | 7 | 2 | nt | + | nt | nt
COc1ccc(-c2oc3ccc(-c4ccc(OC)nc4)cc3c2C#CC2(O)CCCCC2)cc1 | -4 | 31* | 0 | 7 | -56 | 96
CNc1oc(-c2ccccc2)nc1C#N | -3 | 0 | 0 | 181* | 0 | -11
COc1ccc(C(CNC(=O)c2cc3ccccc3cc2OC)N2CCCC2)cc1 (stereo unspecified) | 1 | 34* | -3 | 6 | 0 | 16
O=C(N/N=C/c1cccc2ccccc12)c1cc2ccccc2o1 | 1 | 16 | nt | 1 | nt | nt
COc1cccc(/C=N/Nc2nc3ccccc3[nH]2)c1O | 0 | 36* | 2 | -4 | 8 | 53
C[C@H](CO)N1C[C@H](C)[C@@H](CN(C)Cc2ccncc2)Oc2ccc(NC(=O)CCCCCC(=O)Nc3ccccc3N)cc2C1=O | nt | 5 | -3 | 1 | 2 | 8
Cc1csc(NC(=O)/C=C/c2ccc3c(c2)OCO3)n1 | 1 | 35* | 0 | -1 | -14 | 7
N=c1c(S(=O)(=O)c2ccccc2)cc2c(=O)n3ccccc3nc2n1Cc1cccnc1 | -29 | 11 | 1 | 3 | 0 | -11
COc1c2ccoc2nc2c(OC)c(OCC(OC(C)=O)C(C)(C)O)ccc12 (stereo unspecified) | 0 | 17 | -1 | 130* | -5 | -1
N#Cc1c(N)c(C#N)c(-c2ccc3c(c2)OCO3)c2c1CCCC2 | 3 | 41* | -3 | 7 | 6 | -3
COCCCn1c(=O)/c(=C\c2cccc(OC)c2OC)s/c1=C(/C#N)C(=O)Nc1ccc(C(=O)O)cc1 | -2 | 40* | 2 | -2 | -19 | nt
COc1ccc(CCN2C(=O)CSC2c2ccc(F)cc2)cc1 (stereo unspecified) | 3 | -10 | 1 | -1 | -2 | -5
CC(C)Cn1c(-c2ccc(C#N)cc2)nc2c1c(=O)[nH]c(=O)n2CC(C)C | 0 | 10 | 0 | + | 0 | -6
COc1ccccc1C(=O)OCC(=O)NC1CCCC1 | 0 | 2 | 0 | 4 | -16 | 1
COc1cc(/C=N/NC(=S)NC2CC3CC2C2C=CCC32)ccc1O (stereo unspecified) | 11 | 37* | 1 | 1 | -28 | 92
SMILES | RecA splice inh | GDH-TPI counter | Mtb UGM inh | FBA Mtb inh | Rv3671c protease | Mtb betalactam
COP(=O)(OC)c1nc(-c2cccc3ccccc23)oc1N1CCOCC1 | -18 | 19 | 1 | + | 2 | 7
COc1ccccc1Oc1nc(C)c(C(C)=O)cc1C#N | 1 | 9 | 0 | 4 | -1 | 1
COc1cccc(CNc2nc(NCC3CC3)nc3ccsc23)c1 | nt | 17 | nt | 3 | nt | nt
Clc1ccc2nc(CSc3nncn3-c3ccccc3)cn2c1 | 4 | 1 | -1 | 4 | 2 | 5
C=CC[C@H](CC(=O)N(CCO)Cc1ccccc1)C(=O)N[C@H](COC(=O)[C@@H](CC=C)CC(=O)OC(C)(C)C)Cc1c[nH]c2ccccc12 | nt | 10 | -1 | 2 | 2 | -7
Cc1cc(=O)oc2c(O)c(O)ccc12 | nt | 4 | nt | 2 | nt | nt
CCOc1ccc(CN2CCN(c3cc(C)nc4c5c(C)cc(C)nc5nn34)CC2)cc1 | -10 | nt | nt | nt | nt | nt
O=C(Nc1ccc(-c2nc3cc(Cl)ccc3o2)cc1)C1CCCO1 (stereo unspecified) | -1 | 11 | 3 | 4 | 3 | -19
COc1cc2cc(C(=O)N3CC(COS(C)(=O)=O)c4ccc(O)cc43)[nH]c2c(OC)c1OC (stereo unspecified) | nt | 39* | nt | -1 | nt | nt
CCOC(=O)N1CCC2(CC1)C(C#N)=C(N)Oc1c2c(C)nn1-c1cccc(Cl)c1 | 63* | 8 | 1 | 2 | -17 | 2
O=c1c2ccccc2nc(N/N=C/c2ccc(O)cc2)n1O | -7 | 32* | 1 | 5 | 6 | 1
O=C(OCc1nnc(-c2cccs2)o1)C1=NN(c2ccccc2)C(=O)CC1 | nt | 1 | -3 | 2 | -2 | 0
COc1cc(-c2cc3nc4ccccc4n3c(N)c2C#N)cc(OC)c1OC | -82 | 9 | -4 | + | -9 | 3
O=[N+]([O-])c1ccc(/C=N/n2cnc3ccccc32)s1 | 2 | 11 | 11* | -2 | -10 | 100
O=S(=O)(Nc1ccc(-c2csc(-c3ccccc3)n2)cc1)c1ccccc1 | 5 | -6 | 0 | 0 | -182 | 5
O=C(O)c1ccc(-c2ccccc2)[nH]1 | -12 | -5 | 7 | 2 | 3 | -21
COc1cc(=O)n(C)c2c(O)cccc12 | -44 | 1 | -1 | -2 | -8 | 2
CCNc1nnc(-c2ccncc2)s1 | -3 | 21 | 0 | 136* | -5 | -2
N#CCCN1CCN(C(=S)c2ccc(-c3ccc(Cl)c(Cl)c3)o2)CC1 | 11 | 24 | 2 | -2 | -20 | -19
Cc1cc(=O)oc2c3c(cc(OCC(=O)NCCCn4ccnc4)c12)OC(C)(C)CC3 | 8 | 12 | 2 | + | 2 | -5
N#Cc1nc(-c2ccccc2F)oc1NCc1ccccc1 | 4 | 15 | 0 | 142* | -9 | 26

Source: PubChem BioAssay
